Assay results reported in PubChem BioAssay (Tox21).
Inconclusive results are not listed. The source made the active and inactive calls. Unless noted, calls come from the whole dose curve; as a rule, active = well fitted curve in the direction sought with a large enough effect in the repeat runs; inconclusive = weak or mixed curves; inactive = no such curve, though single readings can be large; an effect the other way counts as inactive or inconclusive.

What was measured:
[1] = qHTS assay to identify small molecule antagonists of the estrogen receptor alpha (ER-alpha) signaling pathway using the BG1 cell line in the presence of 0.1 nM 17-beta-estradiol - cell viability counter screen (AID 1259241); note: nearly all actives have a fitted effect of over 40% in size
In short: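 VM7Luc4E2 cells (endogenous full-length ER-alpha, 4xERE-luciferase), cultured 5 days in charcoal-stripped serum, exposed to compounds with 0.1 nM 17beta-estradiol (final) for 22 hr at 37C. Viability read in same wells as live-cell protease fluorescence after 30 min.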

[2] = qHTS assay to identify small molecule antagonists of the androgen receptor (AR) signaling pathway using the MDA cell line in the presence of 0.5 nM R1881 - cell viability counter screen (AID 1259242); note: nearly all actives have a fitted effect of over 45% in size
In short: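 qHTS format. MDA-kb2 (MMTV-luc, AR/GR responsive) + cpd + 0.5 nM R1881 final, 16 hr 37C/0% CO2 → CellTiter-Fluor 30 min → fluorescence intensity.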

[3] = qHTS assay to identify small molecule HDAC inhibitors (AID 1259364); note: potency is the fitted concentration of half-maximal effect;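 note: wild-type HCT-116 cells with endogenous class I/II HDAC activity; nearly all actives have a fitted effect of over 45% in size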
In short: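 Quantitative high-throughput format: overnight-seeded HCT-116 cells got compounds for 2 hr at 37C; HDAC-Glo I/II reagent added, 30 min RT, luminescence measured.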

[4] = qHTS assay to identify small molecule HDAC inhibitors - cell viability counter screen (AID 1259365); note: series mostly up to about 92 µM; nearly all actives have a fitted effect of over 50% in size
In short: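 Wild-type HCT-116 cells, 1,500/well, cultured overnight, then compound-treated 2 h at 37 C. Viability measured as ATP luminescence with CellTiter-Glo after 30 min at room temperature.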

[5] = qHTS assay to identify small molecule agonists of the sonic hedgehog signaling (Shh) pathway - cell viability counter screen (AID 1259366); note: nearly all actives have a fitted effect of over 50% in size; note: potency is the fitted concentration of half-maximal effect
In short: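 NIH/3T3-derived Gli1-Luc reporter cells, 2,000 per well, received compound after 4 h and were treated about 23 h at 37C. Viability measured in the same wells by CellTiter-Fluor fluorescence after 1 h.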

[6] = qHTS assay to identify small molecule agonists of the sonic hedgehog signaling (Shh) pathway (AID 1259368; calls by dose curve;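 note: NIH/3T3-derived 3T3Gli1-Luc cells carrying a stable Gli1-driven firefly luciferase reporter; series mostly up to about 92 µM; nearly all actives have a fitted effect of over 15% in size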)
In short: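 Quantitative high-throughput format using a Gli1-driven firefly luciferase reporter line derived from NIH/3T3 cells. After a 24 hr compound treatment at 37 C and 5% CO2, luminescence reported Gli1 response element activity.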

[7] = qHTS assay to identify small molecule antagonists of the sonic hedgehog signaling (Shh) pathway (AID 1259369; calls by dose curve; note: nearly all actives have a fitted effect of over 45% in size)
In short: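 Stable Gli1-Luc reporter NIH/3T3 clone; quantitative HTS in stimulated mode with conditioned medium. Luminescence measured after 24hr compound treatment at 37 C.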

[8] = molecular target: Estrogen receptor beta (Homo sapiens) (UniProt Q92731); experiment: qHTS assay to identify small molecule agonists of the estrogen receptor beta (ER-beta) signaling pathway (AID 1259377; active = well fitted activation curve with a large enough effect in the signal ratio in the repeat runs, not every such curve was filed as active; the % refers to the signal ratio)
Estrogen receptor beta (Homo sapiens), sequence (Q92731 whole entry, looked up): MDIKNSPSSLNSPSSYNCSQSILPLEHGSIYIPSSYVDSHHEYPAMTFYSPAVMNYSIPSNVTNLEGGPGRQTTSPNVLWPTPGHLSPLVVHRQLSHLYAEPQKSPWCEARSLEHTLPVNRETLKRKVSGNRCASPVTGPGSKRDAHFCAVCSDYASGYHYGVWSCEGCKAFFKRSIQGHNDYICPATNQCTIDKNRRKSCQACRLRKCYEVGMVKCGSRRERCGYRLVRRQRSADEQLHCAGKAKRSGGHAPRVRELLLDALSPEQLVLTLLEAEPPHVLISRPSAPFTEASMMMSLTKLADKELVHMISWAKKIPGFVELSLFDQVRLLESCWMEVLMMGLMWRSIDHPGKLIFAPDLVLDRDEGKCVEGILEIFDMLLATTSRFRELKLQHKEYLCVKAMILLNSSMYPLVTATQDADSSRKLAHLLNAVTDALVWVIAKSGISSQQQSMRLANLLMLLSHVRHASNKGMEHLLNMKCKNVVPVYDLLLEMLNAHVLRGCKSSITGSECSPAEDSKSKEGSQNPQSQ
In short: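 ER-beta-UAS-bla HEK293T cells in medium with 2% charcoal-stripped FBS were exposed to compounds for 16 h at 37C. Beta-lactamase reporter activity was read as fluorescence after 2 h with LiveBLAzer B/G FRET substrate at room temperature.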

[9] = molecular target: Estrogen receptor beta (Homo sapiens) (UniProt Q92731); experiment: qHTS assay to identify small molecule antagonists of the estrogen receptor beta (ER-beta) signaling pathway (AID 1259378; active = well fitted inhibition curve with a large enough effect in the signal ratio in the repeat runs, not every such curve was filed as active; the % refers to the signal ratio; note: potency is the fitted concentration of half-maximal effect)
In short: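 Antagonist mode: compounds added to beta-lactamase reporter HEK293T ER-beta-UAS cells stimulated with E2 (1nM final), 16 hr at 37C. LiveBLAzer B/G FRET substrate, 2 hours room temperature, fluorescence read-out.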

[10] = qHTS assay to identify small molecule agonists of the androgen receptor (AR) signaling pathway in the presence of an antagonist - cell viability counter screen (AID 1259379); note: nearly all actives have a fitted effect of over 25% in size; note: potency is the fitted concentration of half-maximal effect
In short: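 Nilutamide-containing (3.0uM final) MDA-kb2 cultures, 3,000 cells/well, were treated with compounds across 15 concentrations. After 16 hr at 37C with no CO2, cell viability was determined by CellTiter-Fluor fluorescence in the luciferase assay wells.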

[11] = qHTS assay to identify small molecule agonists of the estrogen receptor beta (ER-beta) signaling pathway - cell viability counter screen (AID 1259380); note: nearly all actives have a fitted effect of over 30% in size; note: potency is the fitted concentration of half-maximal effect
In short: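 Steps: plate ER-beta-UAS-bla HEK293T cells, rest 6 hr; add compounds in DMSO; incubate 16 hr at 37C, 5% CO2; add FRET substrate 2 hr; add CellTiter-Glo, wait 30 min at room temperature; read luminescence.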

[12] = qHTS assay to identify small molecule antagonists of the estrogen receptor beta (ER-beta) signaling pathway - cell viability counter screen (AID 1259382); note: nearly all actives have a fitted effect of over 55% in size; note: potency is the fitted concentration of half-maximal effect
In short: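 Viability is scored by CellTiter-Glo luminescence (30 min, room temperature) in ER-beta-UAS-bla HEK293T wells already read for reporter fluorescence. Compound exposure lasts 16 hr at 37C alongside 1nM 17-beta-estradiol in charcoal-stripped serum medium.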

[13] = qHTS assay to identify small molecule agonists or antagonists of the thyroid stimulating hormone receptor (TSHR) signaling pathway - wild type cell line counter screen (AID 1259384; calls by dose curve)
In short: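 Counter screen in untransfected Hek293: compounds (15-point titration, triplicate) plus phosphodiesterase inhibitor Ro20-1724 added after 18 h plating; 30 min RT. Intracellular cAMP via competitive d2/cryptate immunoassay, 1 h incubation.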

[14] = molecular target: Thyrotropin receptor (Homo sapiens) (UniProt P16473); experiment: qHTS assay to identify small molecule antagonists of the thyroid stimulating hormone receptor (TSHR) signaling pathway (AID 1259385; calls by dose curve; note: nearly all actives have a fitted effect of over 20% in size)
Thyrotropin receptor (Homo sapiens), sequence (P16473 whole entry, looked up): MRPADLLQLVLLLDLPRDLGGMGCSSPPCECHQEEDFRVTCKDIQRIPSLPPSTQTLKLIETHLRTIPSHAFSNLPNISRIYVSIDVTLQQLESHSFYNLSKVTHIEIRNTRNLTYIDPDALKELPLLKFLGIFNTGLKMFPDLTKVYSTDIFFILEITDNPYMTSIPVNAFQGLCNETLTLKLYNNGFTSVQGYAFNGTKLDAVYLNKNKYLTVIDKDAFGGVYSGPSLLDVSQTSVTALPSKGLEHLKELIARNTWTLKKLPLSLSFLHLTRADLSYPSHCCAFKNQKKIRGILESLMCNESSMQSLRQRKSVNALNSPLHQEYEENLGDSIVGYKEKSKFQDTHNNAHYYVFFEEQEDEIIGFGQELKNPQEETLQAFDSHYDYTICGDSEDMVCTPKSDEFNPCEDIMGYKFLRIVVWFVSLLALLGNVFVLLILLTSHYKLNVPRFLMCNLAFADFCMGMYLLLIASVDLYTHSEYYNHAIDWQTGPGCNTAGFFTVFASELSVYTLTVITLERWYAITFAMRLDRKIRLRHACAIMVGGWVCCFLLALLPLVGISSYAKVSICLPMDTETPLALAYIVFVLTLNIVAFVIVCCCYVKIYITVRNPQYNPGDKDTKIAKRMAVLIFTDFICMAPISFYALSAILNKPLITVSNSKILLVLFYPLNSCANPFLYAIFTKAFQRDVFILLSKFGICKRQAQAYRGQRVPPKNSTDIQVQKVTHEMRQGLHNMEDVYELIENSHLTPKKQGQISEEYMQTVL
In short: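 Antagonist mode: compound-treated TSHR-expressing HEK293 cells were stimulated with 1.5 ng/mL TSH (final) in presence of Ro20-1724 for 30 min at RT. HTRF cAMP detection after 1 h; each compound tested at 15 concentrations, triplicate.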

[15] = qHTS assay to identify small molecule antagonists of the sonic hedgehog signaling (Shh) pathway - cell viability counter screen (AID 1259367); note: nearly all actives have a fitted effect of over 55% in size; note: potency is the fitted concentration of half-maximal effect
In short: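 Viability was read by CellTiter-Fluor fluorescence in the same wells, reagent added 23 hr into compound treatment and incubated 1 hr at 37C. The 3T3 Gli1-Luc reporter cells (2,000/well) received conditioned medium after compound and ran 24 hr.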

[16] = molecular target: Androgen receptor (Homo sapiens) (UniProt P10275); experiment: qHTS assay to identify small molecule agonists of the androgen receptor (AR) signaling pathway in the presence of an antagonist (AID 1259381; calls by dose curve; note: nearly all actives have a fitted effect of over 15% in size)
Androgen receptor (Homo sapiens), sequence (P10275 whole entry, looked up): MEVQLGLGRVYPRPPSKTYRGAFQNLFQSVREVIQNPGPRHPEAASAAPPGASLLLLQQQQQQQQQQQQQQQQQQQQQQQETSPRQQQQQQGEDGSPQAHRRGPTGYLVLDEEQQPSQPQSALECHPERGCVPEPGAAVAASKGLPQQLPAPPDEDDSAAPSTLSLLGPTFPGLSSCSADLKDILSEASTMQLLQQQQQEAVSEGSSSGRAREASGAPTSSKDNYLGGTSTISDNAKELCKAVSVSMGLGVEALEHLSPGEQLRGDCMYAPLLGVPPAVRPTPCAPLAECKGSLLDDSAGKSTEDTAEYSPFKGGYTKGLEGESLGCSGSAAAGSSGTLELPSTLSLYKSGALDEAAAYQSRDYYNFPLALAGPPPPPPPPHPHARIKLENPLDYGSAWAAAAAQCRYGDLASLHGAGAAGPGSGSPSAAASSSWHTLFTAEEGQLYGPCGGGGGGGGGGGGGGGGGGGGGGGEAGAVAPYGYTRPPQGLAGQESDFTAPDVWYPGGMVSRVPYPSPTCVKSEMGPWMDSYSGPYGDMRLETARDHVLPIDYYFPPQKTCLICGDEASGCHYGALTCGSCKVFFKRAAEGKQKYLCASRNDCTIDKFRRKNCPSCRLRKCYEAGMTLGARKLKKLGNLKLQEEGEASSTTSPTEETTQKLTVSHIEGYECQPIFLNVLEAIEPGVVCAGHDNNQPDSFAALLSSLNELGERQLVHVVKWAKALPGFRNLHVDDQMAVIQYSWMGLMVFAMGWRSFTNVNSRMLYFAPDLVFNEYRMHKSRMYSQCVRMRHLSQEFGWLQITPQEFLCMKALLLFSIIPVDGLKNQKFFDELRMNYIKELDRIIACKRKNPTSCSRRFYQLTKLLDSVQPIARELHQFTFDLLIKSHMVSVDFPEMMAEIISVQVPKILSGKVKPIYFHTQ
In short: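 Reporter-gene luminescence from MDA-kb2 cells exposed 16hr at 37C (0% CO2) to 15-point compound titrations with 3.0uM final nilutamide as AR antagonist.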

[17] = molecular target: Estrogen receptor (Homo sapiens) (UniProt P03372); experiment: qHTS assay to identify small molecule antagonists of the estrogen receptor alpha (ER-alpha) signaling pathway using the BG1 cell line in the presence of 0.1 nM 17-beta-estradiol (AID 1259244); note: nearly all actives have a fitted effect of over 50% in size; note: potency is the fitted concentration of half-maximal effect
Estrogen receptor (Homo sapiens), sequence (P03372 whole entry, looked up): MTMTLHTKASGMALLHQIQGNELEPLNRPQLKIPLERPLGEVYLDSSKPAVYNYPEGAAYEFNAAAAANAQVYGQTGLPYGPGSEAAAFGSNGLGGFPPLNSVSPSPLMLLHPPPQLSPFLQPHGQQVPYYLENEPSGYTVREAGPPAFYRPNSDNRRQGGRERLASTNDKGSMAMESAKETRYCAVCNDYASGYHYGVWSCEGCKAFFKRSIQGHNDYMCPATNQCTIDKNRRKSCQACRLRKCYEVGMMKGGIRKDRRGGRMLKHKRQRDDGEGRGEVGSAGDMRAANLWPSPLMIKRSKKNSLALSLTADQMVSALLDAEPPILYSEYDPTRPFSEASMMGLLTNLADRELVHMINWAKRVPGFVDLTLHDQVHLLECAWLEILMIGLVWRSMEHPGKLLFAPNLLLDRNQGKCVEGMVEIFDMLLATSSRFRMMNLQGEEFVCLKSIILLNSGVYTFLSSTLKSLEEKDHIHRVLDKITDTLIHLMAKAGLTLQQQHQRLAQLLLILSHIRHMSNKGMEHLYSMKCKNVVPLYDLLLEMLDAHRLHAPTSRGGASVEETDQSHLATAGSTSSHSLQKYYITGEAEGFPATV
In short: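 Reporter is a stably transfected luciferase under four estrogen responsive elements in VM7Luc4E2 cells expressing native full-length ER-alpha; inhibition of 0.1 nM (final) 17beta-estradiol-driven signal over 22 h is read by luminescence.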

[18] = molecular target: Estrogen receptor (Homo sapiens) (UniProt P03372); experiment: qHTS assay to identify small molecule agonists of the estrogen receptor alpha (ER-alpha) signaling pathway in the presence of an antagonist (AID 1259383; calls by dose curve; note: top concentration of the series differs between compounds; nearly all actives have a fitted effect of over 15% in size)
In short: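 Readout was ERE-driven luciferase luminescence in VM7Luc4E2 cells, which express full-length ER-alpha endogenously. Compounds were tested at 15 concentrations for 22hr alongside 10.0nM ICI-182,780 (final concentration).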

[19] = molecular target: Androgen receptor (Homo sapiens) (UniProt P10275); experiment: qHTS assay to identify small molecule antagonists of the androgen receptor (AR) signaling pathway using the MDA cell line in the presence of 0.5 nM R1881 (AID 1259243); note: potency is the fitted concentration of half-maximal effect; nearly all actives have a fitted effect of over 50% in size
In short: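 Antagonist mode quantitative HTS in MDA-kb2 MMTV-luciferase cells, agonist R1881 at 0.5 nM final, 16 hr exposure at 37C and 0% CO2, luminescent detection.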

Measured: Potency

COc1cccc(C(=O)NN(C(=O)c2cc(C)cc(C)c2)C(C)(C)C)c1C
active: [5] 13.7 µM
not listed: [15] | [16] | [17] | [18] | [19]
inactive: all other assays above

CCC(C)(C)c1cc(-n2nc3ccccc3n2)c(O)c(C(C)(C)CC)c1
not listed: [4] | [11] | [17] | [18] | [19]
inactive: all other assays above

CCS(=O)(=O)CCSP(=O)(OC)OC
inactive: [1] | [2] | [3] | [4] | [15] | [7] | [10] | [11] | [12] | [13]

CNC(=O)N(C)c1nc2ccccc2s1
active: [3] 0.545 µM
inactive: [1] | [2] | [5] | [15] | [6] | [7] | [10] | [12] | [13] | [14]

O=[N+]([O-])c1cc(Cl)c(Cl)c(Cl)c1
active: [10] 54 µM
not listed: [2] | [8] | [11] | [16] | [19]
inactive: all other assays above

C[C@]1(O)CC[C@H]2[C@@H]3CCC4=CC(=O)CC[C@]4(C)[C@@]3(F)[C@@H](O)C[C@@]21C
inactive: [1] | [2] | [3] | [4] | [5] | [15] | [10] | [12] | [13] | [14]

CNC(=O)O/N=C(\C)SC
not listed: [4] | [11] | [16] | [17] | [18] | [19]
inactive: all other assays above

Fc1ccc(C2(Cn3cncn3)OC2c2ccccc2Cl)cc1 (centres undefined)
active: [9] 30.6 µM | [11] 17.2 µM
not listed: [6] | [7] | [12] | [16] | [17] | [19]
inactive: all other assays above

O=[N+]([O-])c1cccc2c([N+](=O)[O-])cccc12
active: [19] 61.4 µM | [11] 10.9 µM
inactive: [3] | [4] | [5] | [15] | [6] | [7] | [16] | [13] | [14]

CC(COc1ccc(Oc2ccccc2)cc1)Oc1ccccn1 (centres undefined)
not listed: [3] | [14] | [17] | [18] | [19]
inactive: all other assays above

CC(C)COP(=O)(OCC(C)C)OCC(C)C
not listed: [6] | [12] | [14] | [15] | [16] | [17] | [18] | [19]
inactive: all other assays above

CCCCN(CCCCO)N=O
not listed: [1] | [11] | [16] | [17] | [19]
inactive: all other assays above

CNC(=O)Oc1cccc(C(C)C)c1
not listed: [8] | [9] | [15] | [16] | [17] | [18] | [19]
inactive: all other assays above

CCCSP(=S)(OCC)Oc1ccc(Cl)cc1Cl (centres undefined)
not listed: [1] | [4] | [8] | [9] | [14] | [16] | [19]
inactive: all other assays above

CCOC(=O)N(C)C(=O)CSP(=S)(OCC)OCC
not listed: [13] | [14] | [15] | [16] | [17] | [18] | [19]
inactive: all other assays above

CCCCC(=O)Cl
not listed: [15] | [16] | [17] | [18] | [19]
inactive: all other assays above

N#CC(O)c1ccccc1 (centres undefined)
not listed: [15] | [16] | [17] | [18] | [19]
inactive: all other assays above

CC(C1CC1)C(O)(Cn1cncn1)c1ccc(Cl)cc1 (centres undefined)
inactive: [1] | [2] | [3] | [4] | [5] | [15] | [9] | [10] | [13] | [14]

N#CC(CCc1ccc(Cl)cc1)(Cn1cncn1)c1ccccc1 (centres undefined)
active: [17] 27.3 µM | [5] 48.6 µM | [15] 27.3 µM | [9] 30.6 µM | [10] 48.6 µM | [12] 48.6 µM
inactive: [3] | [4] | [6] | [16] | [18] | [13]

COCC(=O)N(c1c(C)cccc1C)N1CCOC1=O
inactive: [1] | [2] | [3] | [5] | [15] | [6] | [7] | [10] | [11] | [12]

CNC(=O)Oc1c(C(C)(C)C)cc(C)cc1C(C)(C)C
not listed: [14] | [15] | [17] | [18] | [19]
inactive: all other assays above
